Assay outcomes (PubChem BioAssay)
Shown is part of a subset that was picked to be rich in hits.
U2OS ROS induce: inducers of reactive oxygen species in cancer cells | U2OS ROS induction, H2DCF-DA fluorescence | ROS induction (% of piperlongumine), % at 10 µM | 2% of 46,000 active; in the data active = ROS induction above about 79%, passing the limit was not always enough;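 also: 0% = DMSO vehicle median and 100% = reference compound median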
* = called active by the depositor.

SMILES | U2OS ROS induce
COc1ccc(Cl)cc1C(=O)N1CCCC1C(=O)OCc1ccccc1 (stereo not given) | 7
Cc1noc(C)c1S(=O)(=O)Nc1cccc2c1O[C@@H](CN(C)S(=O)(=O)c1ccc(Cl)cc1)[C@@H](C)CN([C@@H](C)CO)C2=O | 6
O=C(O)c1cc(-c2ccccc2)nc2ccccc12 | 2
CN(C)C(=O)[C@]1(Cc2ccccc2)N=C(c2ccc(OCCCO)cc2)O[C@@H]1c1ccccc1 | 51
COc1ccc(-c2cc(C(F)(F)F)n3nc(C(=O)NCc4ccco4)cc3n2)cc1OC | 33
CCOC(=O)C1=CN(c2ccc(C)cc2)C=C(C(=O)OCC)C1c1cccs1 | 112*
COCCOC(=O)N1C(=O)[C@@]2(c3ccccc31)[C@H](C(=O)N1CCc3cc(OC)c(OC)cc3C1)[C@H]1C(=O)O[C@H](c3ccccc3)[C@H](c3ccccc3)N1[C@@H]2c1ccccc1OCCO | 121*
COc1ccc(C)cc1NC(=O)C(=S)NCc1ccco1 | 1
CCOC(=O)N1CCN(C(=O)c2cccs2)CC1 | -11
C=C1C(=O)O[C@@H]2C[C@H](C)[C@@H]3CC(=O)C(C)=C3C[C@H]12 | 93*
Cc1ccc(CN2C(=O)CCC2C(=O)NC(C)C)cc1 (stereo not given) | -7
C[C@H](CO)N1C[C@H](C)[C@H](CN(C)Cc2ccc(Oc3ccccc3)cc2)Oc2c(NC(=O)Nc3ccc(F)cc3)cccc2C1=O | 12
CN(C)C(=O)[C@]1(CCS(=O)(=O)c2ccccc2)N=C(c2ccc(OCCCO)cc2)O[C@@H]1c1ccccc1 | 95*
COc1ccc(S(=O)(=O)N(C)C[C@@H]2Oc3ccc(NC(=O)Nc4ccc(F)cc4)cc3C(=O)N([C@H](C)CO)C[C@@H]2C)cc1 | 130*
CC1OC(=O)CC2C(C(=O)O)=CC3CC(C)(C)CC312 (stereo not given) | 5
CCCCN(Cc1ccco1)C(=O)c1cc2c(s1)-c1ccccc1OC2 | 31
C[C@@H]1CN([C@H](C)CO)C(=O)c2cc(NS(=O)(=O)c3ccc(Cl)cc3)ccc2O[C@H]1CN(C)S(=O)(=O)c1cccs1 | -4
C[C@H]1CN([C@@H](C)CO)C(=O)Cc2cc(NS(=O)(=O)c3ccc(Cl)cc3)ccc2O[C@H]1CN(C)Cc1ccc(C(=O)Nc2ccccc2N)cc1 | 67
O=C(O)/C=C\C(=O)Nc1ccccc1SCC(O)Cn1ccc(C(F)(F)F)n1 (stereo not given) | 3
COc1ccc(S(=O)(=O)N(CC(N)=O)c2ccc(F)cc2)cc1 | -3
CCCC(O)C#Cc1cnc2c(c1)C(=O)N([C@H](C)CO)C[C@H](C)[C@H](CN(C)C(=O)Nc1cccc3ccccc13)O2 (stereo not given in full) | 10
O=C(NN1C(=O)/C(=C\c2cccnc2)SC1=S)c1ccccc1 | 79*
COc1cccc(C(=O)Nc2cccc(OC(C)C(=O)c3cccc(Cl)c3)c2)c1 (stereo not given) | -2
Cc1nnc(SCC(=O)Nc2cc(Cl)ccc2Cl)s1 | 2
COc1cc(/C=N/NC(=O)c2ccccn2)ccc1O | 1
SMILES | U2OS ROS induce
C[C@@H]1CCCCO[C@H](CN(C)Cc2ccc3c(c2)OCO3)[C@@H](C)CN([C@H](C)CO)C(=O)c2cc(NS(=O)(=O)c3cccs3)ccc2O1 | -3
CCOc1ccc2c(c1)sc1c(C)cc(=O)oc12 | -1
C[C@@H]1CCCCO[C@H](CN(C)C(=O)Nc2ccc(C(F)(F)F)cc2)[C@@H](C)CN([C@H](C)CO)C(=O)c2cc(NS(=O)(=O)c3ccc(Cl)cc3)ccc2O1 | 42
COc1cc(-c2oc3cc(O)cc(O)c3c(=O)c2O)ccc1O | 12
C[C@@H]1CN([C@H](C)CO)C(=O)c2cccc(NC(=O)Nc3cccc4ccccc34)c2O[C@@H]1CN(C)S(=O)(=O)c1ccc(F)cc1 | 8
CCOC(=O)c1ccc2nc(C(F)(F)F)nc(N3CC(C)OC(C)C3)c2c1 (stereo not given) | 108*
C=C1C(=O)OC2C3=C(C)C(=O)CC3C(C)CC(O)C12 (stereo not given) | 72
Cc1cccc(N(CC(=O)Nc2ccc(I)cc2C)S(C)(=O)=O)c1 | 129*
COc1ccccc1-c1cc(C(F)(F)F)nc(S(=O)(=O)CCCC(=O)N2CCOCC2)n1 | 90*
CCCNC(=O)[C@@]1(Sc2ccc(C)cc2)CC(=O)N(C2CCCCC2)[C@@H]1c1ccc(CO)cc1I | 162*
O=C1Nc2ccccc2S/C1=C\C(=O)N1CCN(c2ccccc2)CC1 | -10
CCc1ccc(-c2cc(C(=O)OC)c3ccccc3n2)cc1 | 8
O=C1O[C@@H](c2ccccc2)[C@@H](c2ccccc2)N2[C@@H](c3ccccc3OCCO)[C@]3(C(=O)Nc4ccc(C#CCCO)cc43)[C@@H](C(=O)N3CCCCCCC3)[C@H]12 | 221*
C[C@@H]1CCCCO[C@@H](CN(C)S(C)(=O)=O)[C@@H](C)CN([C@H](C)CO)C(=O)c2cc(NC(=O)Nc3ccc(C(F)(F)F)cc3)ccc2O1 | 13
O=C(N/N=C/c1ccccc1Br)c1ccccc1O | -5
C[C@@H]1CCCCO[C@@H](CN(C)Cc2ccc(C(=O)O)cc2)[C@@H](C)CN([C@H](C)CO)C(=O)c2cc(NC(=O)Nc3ccccc3)ccc2O1 | 53
Cc1cccc(N(CC(=O)Nc2ccc(Cl)cc2)S(C)(=O)=O)c1C | -10
CCn1c(SCC(=O)Nc2c(C)cc(C)cc2C)nnc1-c1ccccc1C | -9
C[C@H]1CN([C@@H](C)CO)C(=O)c2cccc(NC(=O)Nc3ccc(C(F)(F)F)cc3)c2O[C@@H]1CN(C)Cc1ccc(Oc2ccccc2)cc1 | -1
COc1cccc(NC(=O)N(C)C[C@H]2OCc3cnnn3CCCC(=O)N([C@@H](C)CO)C[C@H]2C)c1 | 27
C[C@@H]1CN([C@H](C)CO)C(=O)c2cccc(NS(=O)(=O)c3ccc(F)cc3)c2O[C@@H]1CN(C)C(=O)Nc1ccccc1 | -11
CCn1c(SCC(=O)Nc2ccc(F)c(F)c2)nnc1-c1ccncc1 | -5
C[C@@H]1CN([C@@H](C)CO)C(=O)Cc2cc(NS(=O)(=O)c3cn(C)cn3)ccc2O[C@@H]1CN(C)Cc1ccc(Oc2ccccc2)cc1 | 21
C[C@@H]1CN([C@H](C)CO)C(=O)c2cccc(NC(=O)Nc3ccccc3)c2O[C@H]1CN(C)S(=O)(=O)c1ccc(F)cc1 | -5
Cc1cc(C(F)(F)F)nc2snc(Br)c12 | 7
SMILES | U2OS ROS induce
C[C@H](CO)N1C[C@H](C)[C@@H](CN(C)S(=O)(=O)c2ccc(-c3ccccc3)cc2)OCc2cnnn2CCCC1=O | 32
FC(F)(F)C1NCCc2c1[nH]c1ccccc21 (stereo not given) | -6
COc1ccc(-c2nc(SCC(=O)CSc3n[nH]c(-c4ccc(OC)cc4)n3)n[nH]2)cc1 | 2
C[C@@H]1CN([C@H](C)CO)C(=O)c2cc(NC(=O)C3CCCCC3)ccc2O[C@H]1CN(C)Cc1ccc2c(c1)OCO2 | -10
Cc1cccc(NC(=O)CSc2nc(-c3cccs3)cc(C(F)(F)F)c2C#N)c1 | 21
CC(C)c1ccccc1OCC(=O)Nc1ccccc1C(N)=O | 1
C[C@H](CO)N1C[C@H](C)[C@H](CN(C)Cc2ccc(Oc3ccccc3)cc2)Oc2ccc(NS(C)(=O)=O)cc2CC1=O | 25
N#Cc1cc2c(=O)n3ccccc3nc2n(C2CCCC2)c1=N | 5
C[C@H](CO)N1C[C@H](C)[C@H](CN(C)C(=O)Nc2ccc3c(c2)OCO3)Oc2ncc(-c3cccc(F)c3)cc2C1=O | 34
C[C@H](CO)N1C[C@H](C)[C@@H](CN(C)Cc2ccc(Oc3ccccc3)cc2)Oc2c(NC(=O)Nc3ccc(F)cc3)cccc2C1=O | 82*
COC(=O)CCCCCCC(=O)N/N=C/c1ccc2ccccc2n1 | 12
O=C(NCCNC(=O)c1ccccc1[N+](=O)[O-])c1ccc(F)cc1 | 0
COCCOC(=O)N1C(=O)[C@@]2(c3cc(C#CCNC(N)=O)ccc31)[C@H](C(N)=O)[C@H]1C(=O)O[C@H](c3ccccc3)[C@H](c3ccccc3)N1[C@@H]2c1ccccc1OCCO | 17
C[C@@H]1CCCCO[C@@H](CN(C)Cc2ccc(C(F)(F)F)cc2)[C@@H](C)CN([C@H](C)CO)C(=O)c2cc(NC(=O)c3ccncc3)ccc2O1 | 98*
C[C@@H]1CCCCO[C@@H](CN(C)S(=O)(=O)c2cccs2)[C@@H](C)CN([C@H](C)CO)C(=O)c2cc(NC(=O)Nc3ccc(C(F)(F)F)cc3)ccc2O1 | 27
CCN(CC)S(=O)(=O)c1cc(-c2nnc(-c3ccc(C)cc3)o2)ccc1C | 33
